Results as given in PubChem BioAssay (Tox21).
Where “and” joins values, the source holds several entries; their conditions need not be identical. Identical values can stand only once. Results filed as inconclusive are left out. The source holds several records for some structures; these can differ, active in one and inactive in another. Calls of active or inactive are those of the source. Unless noted, calls come from the whole dose curve; as a rule, active = well fitted curve in the direction sought with a large enough effect in the repeat runs; inconclusive = weak or mixed curves; inactive = no such curve, though single readings can be large; an effect the other way counts as inactive or inconclusive.

Assays:
[1] = molecular target: Estrogen receptor beta (Homo sapiens) (UniProt Q92731); assay: qHTS assay to identify small molecule agonists of the estrogen receptor beta (ER-beta) signaling pathway (AID 1259377; active = well fitted activation curve with a large enough effect in the signal ratio in the repeat runs, not every such curve was filed as active; the % refers to the signal ratio)
Method in brief: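 Agonist mode cell assay in GripTite HEK293T cells expressing an ER-beta fusion that drives beta-lactamase from an Upstream Activator Sequence; 16 hr compound exposure at 37C, then 2 h LiveBLAzer B/G FRET substrate at room temperature, fluorescence read-out.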

[2] = molecular target: Estrogen receptor beta (Homo sapiens) (UniProt Q92731); assay: qHTS assay to identify small molecule antagonists of the estrogen receptor beta (ER-beta) signaling pathway (AID 1259378; active = well fitted inhibition curve with a large enough effect in the signal ratio in the repeat runs, not every such curve was filed as active; the % refers to the signal ratio; note: potency is the fitted concentration of half-maximal effect)
Method in brief: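 ER-beta-UAS-bla HEK293T (GripTite) cells in 2% charcoal-stripped FBS medium were preincubated 6 hr at 37C, dosed with compound, then stimulated with 1 nM E2 (final) for 16 hr; beta-lactamase reporter read by B/G FRET fluorescence after 2 hr substrate loading.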

[3] = qHTS assay to identify small molecule agonists of the androgen receptor (AR) signaling pathway in the presence of an antagonist - cell viability counter screen (AID 1259379); note: nearly all actives have a fitted effect of over 25% in size; note: potency is the fitted concentration of half-maximal effect
Method in brief: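 In MDA-kb2 cells (human breast carcinoma, MMTV-luciferase), compounds at 15 concentrations plus 3.0uM nilutamide; 16 hr, 37C, 0% CO2; CellTiter-Fluor fluorescence read for viability.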

[4] = qHTS assay to identify small molecule agonists of the estrogen receptor beta (ER-beta) signaling pathway - cell viability counter screen (AID 1259380); note: nearly all actives have a fitted effect of over 30% in size; note: potency is the fitted concentration of half-maximal effect
Method in brief: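 Viability of ER-beta-UAS-bla HEK293T cells was determined by CellTiter-Glo luminescence following 16 hr treatment with test compounds at 37C.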

[5] = qHTS assay to identify small molecule antagonists of the estrogen receptor beta (ER-beta) signaling pathway - cell viability counter screen (AID 1259382); note: nearly all actives have a fitted effect of over 55% in size; note: potency is the fitted concentration of half-maximal effect
Method in brief: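 Tox21 10K library tested in qHTS format on ER-beta-bla HEK293T cells stimulated with 1nM E2; 16 hr treatment at 37C. Same-well CellTiter-Glo luminescence served as the cell viability measure.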

[6] = qHTS assay to identify small molecule agonists or antagonists of the thyroid stimulating hormone receptor (TSHR) signaling pathway - wild type cell line counter screen (AID 1259384; calls by dose curve)
Method in brief: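 Wild-type HEK293 cells were plated 18 h at 37 C/5% CO2, pin-dosed with compound plus Ro20-1724 medium, held 30 min at room temperature, then given cAMP-d2 and anti-cAMP-cryptate; fluorescence was read after 1 h. Fifteen concentrations, triplicate.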

[7] = molecular target: Thyrotropin receptor (Homo sapiens) (UniProt P16473); assay: qHTS assay to identify small molecule antagonists of the thyroid stimulating hormone receptor (TSHR) signaling pathway (AID 1259385; calls by dose curve; note: nearly all actives have a fitted effect of over 20% in size; note: potency is the fitted concentration of half-maximal effect)
Method in brief: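 TSHR-HEK293 cells were plated and held 18 h at 37C/5% CO2, then given compound plus Ro20-1724 and stimulated with TSH at 1.5 ng/mL final. After 30 min at room temperature, cAMP was detected with cAMP-d2/anti-cAMP-cryptate (1 h) by fluorescence.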

[8] = qHTS assay to identify small molecule agonists of the estrogen receptor alpha (ER-alpha) signaling pathway in the presence of an antagonist - cell viability counter screen (AID 1259386);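 note: cells exposed to compounds for 22 h at 37 °C before the viability read; nearly all actives have a fitted effect of over 30% in size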; note: potency is the fitted concentration of half-maximal effect
Method in brief: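 Fluorescent CellTiter-Fluor viability signal from VM7Luc4E2 cells, with the reagent added during the final hour of a 22hr compound exposure at 37C in the presence of 10.0nM ICI-182,780.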

[9] = molecular target: Progesterone receptor (Homo sapiens) (UniProt P06401); assay: qHTS assay to identify small molecule agonists of the progesterone receptor (PR) signaling pathway (AID 1346784; calls by dose curve; note: nearly all actives have a fitted effect of over 30% in size)
Method in brief: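 Cells (PR-UAS-bla HEK 293T, GripTite) were plated in assay medium containing 2% charcoal-stripped FBS and incubated 6 hr. Test compounds in DMSO were added for 16 hr at 37C. FRET substrate was then loaded for 2 hr at room temperature before fluorescence reading.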

[10] = molecular target: Estrogen receptor (Homo sapiens) (UniProt P03372); assay: qHTS assay to identify small molecule agonists of the estrogen receptor alpha (ER-alpha) signaling pathway in the presence of an antagonist (AID 1259383; calls by dose curve; note: top concentration of the series differs between compounds; nearly all actives have a fitted effect of over 15% in size)
Method in brief: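 In VM7Luc4E2 cells, 4,000 per well, compounds at 15 concentrations were co-incubated 22hr at 37C with 10.0nM final ICI-182,780. Luminescence from the stably transfected 4×ERE-luciferase reporter was recorded 30min after ONE-Glo addition.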

Measured: Potency

Chain of Progesterone receptor (Homo sapiens) (P06401 whole entry, looked up): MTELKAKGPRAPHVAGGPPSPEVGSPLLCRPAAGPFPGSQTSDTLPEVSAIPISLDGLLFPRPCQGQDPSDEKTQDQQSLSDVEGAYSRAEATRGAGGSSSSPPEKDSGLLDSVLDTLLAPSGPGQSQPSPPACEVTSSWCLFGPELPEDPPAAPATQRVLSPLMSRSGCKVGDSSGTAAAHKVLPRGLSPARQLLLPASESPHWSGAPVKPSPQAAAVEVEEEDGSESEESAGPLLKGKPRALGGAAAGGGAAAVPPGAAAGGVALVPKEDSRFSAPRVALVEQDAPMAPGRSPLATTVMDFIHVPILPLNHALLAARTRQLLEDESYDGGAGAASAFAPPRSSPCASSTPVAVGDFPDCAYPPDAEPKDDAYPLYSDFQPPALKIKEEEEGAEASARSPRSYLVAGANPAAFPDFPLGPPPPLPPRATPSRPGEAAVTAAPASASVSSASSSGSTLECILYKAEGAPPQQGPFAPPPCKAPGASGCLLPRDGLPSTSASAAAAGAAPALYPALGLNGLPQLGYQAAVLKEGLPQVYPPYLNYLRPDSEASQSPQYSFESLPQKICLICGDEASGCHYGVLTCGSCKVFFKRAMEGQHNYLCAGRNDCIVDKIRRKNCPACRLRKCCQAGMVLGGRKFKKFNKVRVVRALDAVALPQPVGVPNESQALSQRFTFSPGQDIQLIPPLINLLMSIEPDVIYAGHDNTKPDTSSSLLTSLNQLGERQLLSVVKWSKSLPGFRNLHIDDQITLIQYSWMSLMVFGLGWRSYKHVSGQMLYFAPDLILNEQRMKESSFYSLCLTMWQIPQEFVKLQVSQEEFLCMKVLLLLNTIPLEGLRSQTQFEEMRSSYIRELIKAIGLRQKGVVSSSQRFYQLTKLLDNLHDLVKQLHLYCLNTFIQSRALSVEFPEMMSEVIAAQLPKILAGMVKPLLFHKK
Chain of Estrogen receptor (Homo sapiens) (P03372 whole entry, looked up): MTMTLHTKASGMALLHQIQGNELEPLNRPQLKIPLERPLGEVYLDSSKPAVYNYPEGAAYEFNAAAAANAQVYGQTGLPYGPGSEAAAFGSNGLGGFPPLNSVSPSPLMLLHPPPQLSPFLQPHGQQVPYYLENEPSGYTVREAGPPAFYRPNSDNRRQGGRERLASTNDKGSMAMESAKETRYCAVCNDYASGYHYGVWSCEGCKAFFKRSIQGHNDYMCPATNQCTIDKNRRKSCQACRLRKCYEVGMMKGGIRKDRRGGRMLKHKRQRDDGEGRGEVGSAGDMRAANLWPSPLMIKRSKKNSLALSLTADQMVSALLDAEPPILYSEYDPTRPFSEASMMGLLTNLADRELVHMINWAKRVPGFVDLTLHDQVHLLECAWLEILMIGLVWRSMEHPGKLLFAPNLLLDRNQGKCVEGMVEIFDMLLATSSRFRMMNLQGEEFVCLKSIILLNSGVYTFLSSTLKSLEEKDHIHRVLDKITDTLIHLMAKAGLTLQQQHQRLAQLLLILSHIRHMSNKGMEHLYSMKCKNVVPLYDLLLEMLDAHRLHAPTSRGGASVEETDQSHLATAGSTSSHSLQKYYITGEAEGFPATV
Chain of Thyrotropin receptor (Homo sapiens) (P16473 whole entry, looked up): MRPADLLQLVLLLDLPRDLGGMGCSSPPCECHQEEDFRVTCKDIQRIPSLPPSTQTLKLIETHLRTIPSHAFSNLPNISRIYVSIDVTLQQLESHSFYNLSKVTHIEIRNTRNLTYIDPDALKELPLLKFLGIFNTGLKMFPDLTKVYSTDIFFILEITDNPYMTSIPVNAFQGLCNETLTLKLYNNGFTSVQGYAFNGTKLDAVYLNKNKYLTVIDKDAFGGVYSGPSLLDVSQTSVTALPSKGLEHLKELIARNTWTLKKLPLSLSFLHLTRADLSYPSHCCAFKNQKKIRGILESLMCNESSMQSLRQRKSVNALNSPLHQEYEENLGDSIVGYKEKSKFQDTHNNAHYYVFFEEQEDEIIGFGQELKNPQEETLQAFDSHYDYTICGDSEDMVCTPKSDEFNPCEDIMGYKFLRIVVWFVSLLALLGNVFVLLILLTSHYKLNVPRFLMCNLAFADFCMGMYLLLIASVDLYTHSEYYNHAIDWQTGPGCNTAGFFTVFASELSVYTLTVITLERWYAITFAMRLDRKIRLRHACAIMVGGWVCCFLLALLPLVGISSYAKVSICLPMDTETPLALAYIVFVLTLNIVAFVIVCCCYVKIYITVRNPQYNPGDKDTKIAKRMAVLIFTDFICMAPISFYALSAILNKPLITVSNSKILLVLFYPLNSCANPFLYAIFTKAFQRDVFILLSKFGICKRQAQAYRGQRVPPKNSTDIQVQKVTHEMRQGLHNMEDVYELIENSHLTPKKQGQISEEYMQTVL
Chain of Estrogen receptor beta (Homo sapiens) (Q92731 whole entry, looked up, the tested form may be a part): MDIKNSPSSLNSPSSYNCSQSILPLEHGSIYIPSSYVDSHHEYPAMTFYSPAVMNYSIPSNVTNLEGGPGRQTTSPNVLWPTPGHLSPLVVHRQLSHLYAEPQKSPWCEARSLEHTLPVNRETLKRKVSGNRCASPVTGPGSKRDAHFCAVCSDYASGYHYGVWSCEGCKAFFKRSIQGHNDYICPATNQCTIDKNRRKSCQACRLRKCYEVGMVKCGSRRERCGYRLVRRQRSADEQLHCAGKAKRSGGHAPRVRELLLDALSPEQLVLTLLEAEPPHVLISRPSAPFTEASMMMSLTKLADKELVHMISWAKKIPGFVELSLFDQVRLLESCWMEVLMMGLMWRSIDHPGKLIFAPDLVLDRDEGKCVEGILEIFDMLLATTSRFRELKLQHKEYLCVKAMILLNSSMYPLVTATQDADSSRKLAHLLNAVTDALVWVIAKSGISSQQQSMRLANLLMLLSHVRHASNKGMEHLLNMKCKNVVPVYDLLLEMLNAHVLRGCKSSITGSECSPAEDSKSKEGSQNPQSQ

O=Cc1ccc(Cl)cc1
inactive: [1] | [2] | [3] | [4] | [5] | [6] | [7] | [8] | [9]

O=C(O)CCc1ccccc1
inactive: [1] | [2] | [3] | [4] | [5] | [6] | [7] | [9]

CCCCCCC(O)CCCCCCCCCCC(=O)O (stereo not given)
inactive: [1] | [2] | [3] | [6] | [7] | [9]
inactive and 48.6 µM (active): [4]

c1ccc2n[nH]nc2c1
inactive: [1] | [2] | [3] | [4] | [5] | [8] | [9]

C=C(C)C1CC=C(C)C(OC(C)=O)C1 (stereo not given)
inactive: [1] | [2] | [3] | [4] | [10] | [7] | [8] | [9]

BrC1CCC(Br)C(Br)CCC(Br)C(Br)CCC1Br (stereo not given)
active: [4] 30.5 µM and 46.1 µM
inactive: [1] | [2] | [3] | [10] | [6] | [9]

CCCCN(CCO)CCCC
inactive: [1] | [2] | [3] | [4] | [10] | [6] | [7] | [8] | [9]

O=C1Nc2ccccc2C1(c1ccc(O)cc1)c1ccc(O)cc1
inactive: [1] | [4] | [10] | [6] | [7] | [9]
active: [2] 27.3 µM and 18.8 µM

OCC(CO)N[C@H]1C[C@](O)(CO)[C@@H](O)[C@H](O)[C@H]1O
inactive: [1] | [2] | [3] | [4] | [10] | [6] | [7] | [8] | [9]

O=c1n(CC2CO2)c(=O)n(CC2CO2)c(=O)n1CC1CO1 (stereo not given)
inactive: [1] | [2] | [4] | [5] | [10] | [8] | [9]

Cc1ccc(S(=O)(=O)Oc2ccc(N=Nc3ccc(-c4ccc(N=Nc5c(O)ccc6cc(S(=O)(=O)O)cc(S(=O)(=O)O)c56)c(C)c4)cc3C)cc2)cc1
active: [3] 24.4 µM and 17.8 µM | [7] 61.4 µM | [8] 27.4 µM and 11.2 µM
inactive: [1] | [2] | [4] | [5] | [9]

Cc1cc(C(C)(C)C)c(O)c(C(C)(C)C)c1
inactive: [1] | [2] | [3] | [4] | [5] | [8] | [9]

CCC(C)(C)C(=O)O[C@H]1C[C@@H](C)C=C2C=C[C@H](C)[C@H](CC[C@@H]3C[C@@H](O)CC(=O)O3)[C@H]21
active: [4] 27.3 µM and 13.3 µM | [5] 11.9 µM
inactive: [1] | [3] | [10] | [6] | [7] | [9]

C[N+]1([O-])CCOCC1
inactive: [1] | [2] | [3] | [4] | [5] | [6] | [7] | [9]

COC(c1ccccc1)(c1ccccc1)[C@H](Oc1nc(C)cc(C)n1)C(=O)O
inactive: [1] | [2] | [3] | [6] | [7] | [8] | [9]

C=CC(=O)OCCCCCCOC(=O)C=C
active: [2] 54.5 µM | [4] 24.3 µM
inactive: [1] | [5] | [10] | [9]

Nc1nc(=S)c2[nH]cnc2[nH]1
inactive: [1] | [2] | [3] | [10] | [6] | [8] | [9]
active: [4] 3.06 µM and 2.98 µM

Oc1c(Cl)cc(Cl)cc1Sc1cc(Cl)cc(Cl)c1O
active: [2] 27.8 µM and 7.7 µM | [4] 54.6 µM and 61.1 µM | [5] 30.7 µM and 54.5 µM
inactive: [1] | [10] | [6] | [7]

CO[Si](OC)(OC)c1ccccc1
inactive: [1] | [2] | [3] | [4] | [10] | [6] | [7] | [8] | [9]

CCCCC(CC)COC(=O)CC(C(=O)OCC(CC)CCCC)S(=O)(=O)O (stereo not given)
active: [4] 26.3 µM and 30.6 µM | [5] 29.5 µM and 27.3 µM
inactive: [1] | [3] | [10] | [8] | [9]

COc1ccc(Cc2cnc(N)nc2N)cc1OC
inactive: [1] | [2] | [3] | [4] | [10] | [7] | [8] | [9]

C#CC(C)(CC)OC(=O)c1ccccc1C(=O)O (stereo not given)
inactive: [1] | [2] | [3] | [4] | [10] | [6] | [8] | [9]

O=C(Cl)c1cccc(C(=O)Cl)c1
inactive: [1] | [2] | [3] | [4] | [8] | [9]
